Common to all, as to experiment: yeast three-hybrid, YBZ-1, SC-Leu-His + 0.5 mM 3-AT, 4 days
Common to all, as to conditions: tags: N-Gal4 AD-HA kept; label: inside an RPR1-promoter hybrid RNA with tandem MS2 sites; ssRNA

One assay concerns the target PUM1 PUF domain R4-PFC (Homo sapiens, UniProt Q14671 828-1176, N971P;H972F;Q975C). Put shortly: (§1)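 The interaction score is the log change in variant frequency from input to selection. Scores were computed in log2 with a pseudocount of 1 for absent variants, using Illumina sequencing of PCR-amplified repeat regions. The input came from four days on SC-Leu and the selection from four days on SC-Leu-His + 0.5 mM 3-AT. The cells were strain YBZ-1 (LexA–MS2 coat fusion, HIS3 reporter) co-expressing Pumilio-1 PUF domain libraries and matching RNA elements from a centromeric plasmid.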

Another assay addresses PUM1 PUF domain R5-RRY (Homo sapiens, UniProt Q14671 828-1176, C1007R;Q1011Y). Put shortly: as §1
The target of the next assay is T1, PUM1 PUF domain R6-QHR (Homo sapiens, UniProt Q14671 828-1176, N1043Q;Y1044H;Q1047R).
T1 sequence: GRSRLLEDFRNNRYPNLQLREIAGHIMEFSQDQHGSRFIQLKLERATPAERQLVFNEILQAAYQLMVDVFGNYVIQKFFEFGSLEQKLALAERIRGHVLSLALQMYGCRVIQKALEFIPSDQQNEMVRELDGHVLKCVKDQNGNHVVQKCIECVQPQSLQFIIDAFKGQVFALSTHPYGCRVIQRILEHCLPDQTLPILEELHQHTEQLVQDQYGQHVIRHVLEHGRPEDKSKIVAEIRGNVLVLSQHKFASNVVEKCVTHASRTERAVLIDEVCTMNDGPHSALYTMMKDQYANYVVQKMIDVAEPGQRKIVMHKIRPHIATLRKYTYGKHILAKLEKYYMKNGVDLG
Put shortly:
as §1

The next assay has as its target PUM1 PUF domain R4-NRG (Homo sapiens, UniProt Q14671 828-1176, H972R;Q975G). Summed up:
as §1

A further assay concerns the target T2, PUM1 PUF domain R6-FWK (Homo sapiens, UniProt Q14671 828-1176, N1043F;Y1044W;Q1047K).
T2 sequence: T1 sequence with Q216F, H217W, R220K
Summed up:
as §1

The next assay deals with T3, PUM1 PUF domain R6-QWR (Homo sapiens, UniProt Q14671 828-1176, N1043Q;Y1044W;Q1047R).
T3 sequence: T1 sequence with H217W
Put shortly: as §1

For a further assay, the target named is PUM1 PUF domain R8-KRS (Homo sapiens, UniProt Q14671 828-1176, N1122K;Y1123R;Q1126S). Summed up: as §1
Another assay addresses PUM1 PUF domain R5-RSQ (Homo sapiens, UniProt Q14671 828-1176, C1007R;R1008S). Summed up:
as §1

Another assay concerns the target T4, PUM1 PUF domain R6-IWL (Homo sapiens, UniProt Q14671 828-1176, N1043I;Y1044W;Q1047L).
T4 sequence: T1 sequence with Q216I, H217W, R220L
Put shortly:
as §1

A further assay addresses T5, PUM1 PUF domain R6-HHR (Homo sapiens, UniProt Q14671 828-1176, N1043H;Y1044H;Q1047R).
T5 sequence: T1 sequence with Q216H
Summed up:
as §1

The target in the next assay is PUM1 PUF domain R4-SRM (Homo sapiens, UniProt Q14671 828-1176, N971S;H972R;Q975M). Put shortly: as §1
The next assay deals with PUM1 PUF domain R5-RHV (Homo sapiens, UniProt Q14671 828-1176, C1007R;R1008H;Q1011V). Summed up:
as §1

In another assay the target is PUM1 PUF domain R3-VFY (Homo sapiens, UniProt Q14671 828-1176, C935V;R936F;Q939Y). Summed up:
as §1

The next assay has as its target PUM1 PUF domain R5-EAC (Homo sapiens, UniProt Q14671 828-1176, C1007E;R1008A;Q1011C). Put shortly: as §1
The next assay concerns the target PUM1 PUF domain R5-KSG (Homo sapiens, UniProt Q14671 828-1176, C1007K;R1008S;Q1011G). Summed up: as §1
Another assay addresses PUM1 PUF domain R5-RCV (Homo sapiens, UniProt Q14671 828-1176, C1007R;R1008C;Q1011V). Summed up: as §1
Another assay addresses PUM1 PUF domain R2-PYE (Homo sapiens, UniProt Q14671 828-1176, N899P;Q903E). Summed up:
as §1

For the next assay, the target named is PUM1 PUF domain R7-RWP (Homo sapiens, UniProt Q14671 828-1176, S1079R;N1080W;E1083P). Put shortly: as §1
In a further assay the target is PUM1 PUF domain R3-RRS (Homo sapiens, UniProt Q14671 828-1176, C935R;Q939S). Put shortly: as §1
The next assay deals with PUM1 PUF domain R1-QWK (Homo sapiens, UniProt Q14671 828-1176, S863Q;R864W;Q867K). Put shortly:
as §1

Numbering of substitutions follows the chain as printed.

As for “GGCUAGAACUAGUGGAUCCCCCGGCGCCCGGCGGCUCGAGCCCGGGUAAGUGUAAAUAGUCUGCAUGCCGCCGGGCGCCAUGCCUGCAGGUCGACUCUAGAAAACAUG”, the binding signal with PUM1 PUF domain R4-PFC is 7.66 log2 enrichment (interaction score); in the assay with PUM1 PUF domain R5-RRY it was 1.18 log2 enrichment (interaction score); with PUM1 PUF domain R6-QHR, 6.41 log2 enrichment (interaction score); in the assay with PUM1 PUF domain R4-NRG it was 3.35 log2 enrichment (interaction score); with PUM1 PUF domain R6-FWK, 2.07 log2 enrichment (interaction score); in the assay with PUM1 PUF domain R6-QWR, 2.53 log2 enrichment (interaction score). Besides, the binding signal in the assay with PUM1 PUF domain R8-KRS is 1.29 log2 enrichment (interaction score); with PUM1 PUF domain R5-RSQ, 1.05 log2 enrichment (interaction score); with PUM1 PUF domain R6-IWL, 3.09 log2 enrichment (interaction score); with PUM1 PUF domain R6-HHR, 5.44 log2 enrichment (interaction score); with PUM1 PUF domain R4-SRM, 3.86 log2 enrichment (interaction score); with PUM1 PUF domain R5-RHV, 2.87 log2 enrichment (interaction score). In addition, in the assay with PUM1 PUF domain R3-VFY, the binding signal was 6.12 log2 enrichment (interaction score).
Turning to “GGCUAGAACUAGUGGAUCCCCCGGCGCCCGGCGGCUCGAGCCCGGGUAAGUGUGAAUAGUCUGCAUGCCGCCGGGCGCCAUGCCUGCAGGUCGACUCUAGAAAACAUG”, the binding signal in the assay with PUM1 PUF domain R5-EAC is 3.49 log2 enrichment (interaction score).
In the case of “GGCUAGAACUAGUGGAUCCCCCGGCGCCCGGCGGCUCGAGCCCGGGUAAGUGCAAAUAGUCUGCAUGCCGCCGGGCGCCAUGCCUGCAGGUCGACUCUAGAAAACAUG”, the binding signal with PUM1 PUF domain R6-QWR was 2.4 log2 enrichment (interaction score).
Take “GGCUAGAACUAGUGGAUCCCCCGGCGCCCGGCGGCUCGAGCCCGGGUAAGUGUACAUAGUCUGCAUGCCGCCGGGCGCCAUGCCUGCAGGUCGACUCUAGAAAACAUG”: the binding signal is 5.29 log2 enrichment (interaction score) with PUM1 PUF domain R4-PFC, 0.43 log2 enrichment (interaction score) with PUM1 PUF domain R4-NRG and 2.16 log2 enrichment (interaction score) in the assay with PUM1 PUF domain R4-SRM.
As to “GGCUAGAACUAGUGGAUCCCCCGGCGCCCGGCGGCUCGAGCCCGGGUAAGUGUCAAUAGUCUGCAUGCCGCCGGGCGCCAUGCCUGCAGGUCGACUCUAGAAAACAUG”, the binding signal with PUM1 PUF domain R5-KSG was 3.24 log2 enrichment (interaction score); with PUM1 PUF domain R5-RRY, 4.32 log2 enrichment (interaction score); with PUM1 PUF domain R5-RSQ it was 4.6 log2 enrichment (interaction score); with PUM1 PUF domain R5-RCV it was 2.81 log2 enrichment (interaction score); with PUM1 PUF domain R5-RHV, 5.74 log2 enrichment (interaction score).
For “GGCUAGAACUAGUGGAUCCCCCGGCGCCCGGCGGCUCGAGCCCGGGUAAGUGUAUAUAGUCUGCAUGCCGCCGGGCGCCAUGCCUGCAGGUCGACUCUAGAAAACAUG”, the binding signal is 7.01 log2 enrichment (interaction score) with PUM1 PUF domain R4-PFC, 2.73 log2 enrichment (interaction score) in the assay with PUM1 PUF domain R4-NRG and 2.54 log2 enrichment (interaction score) with PUM1 PUF domain R4-SRM.
With “GGCUAGAACUAGUGGAUCCCCCGGCGCCCGGCGGCUCGAGCCCGGGUAAGUGUAAAAAGUCUGCAUGCCGCCGGGCGCCAUGCCUGCAGGUCGACUCUAGAAAACAUG”, the binding signal with PUM1 PUF domain R2-PYE was 5.7 log2 enrichment (interaction score).
In the case of “GGCUAGAACUAGUGGAUCCCCCGGCGCCCGGCGGCUCGAGCCCGGGUAAGUCUAAAUAGUCUGCAUGCCGCCGGGCGCCAUGCCUGCAGGUCGACUCUAGAAAACAUG”, in the assay with PUM1 PUF domain R7-RWP, the binding signal is 4.98 log2 enrichment (interaction score).
“GGCUAGAACUAGUGGAUCCCCCGGCGCCCGGCGGCUCGAGCCCGGGUAAGUGUAAUUAGUCUGCAUGCCGCCGGGCGCCAUGCCUGCAGGUCGACUCUAGAAAACAUG”: the binding signal was 3.9 log2 enrichment (interaction score) in the assay with PUM1 PUF domain R3-RRS and 5.89 log2 enrichment (interaction score) with PUM1 PUF domain R3-VFY.
As to “GGCUAGAACUAGUGGAUCCCCCGGCGCCCGGCGGCUCGAGCCCGGGUAAGUGUAAAUCGUCUGCAUGCCGCCGGGCGCCAUGCCUGCAGGUCGACUCUAGAAAACAUG”, the binding signal with PUM1 PUF domain R1-QWK is 5.98 log2 enrichment (interaction score).
For the sequence “GGCUAGAACUAGUGGAUCCCCCGGCGCCCGGCGGCUCGAGCCCGGGUAAGUGUUAAUAGUCUGCAUGCCGCCGGGCGCCAUGCCUGCAGGUCGACUCUAGAAAACAUG”, the binding signal was 2.98 log2 enrichment (interaction score) with PUM1 PUF domain R5-KSG, 3.28 log2 enrichment (interaction score) in the assay with PUM1 PUF domain R5-RRY, 4.05 log2 enrichment (interaction score) with PUM1 PUF domain R5-RSQ and 5.95 log2 enrichment (interaction score) with PUM1 PUF domain R5-RHV.
With “GGCUAGAACUAGUGGAUCCCCCGGCGCCCGGCGGCUCGAGCCCGGGUAAGCGUAAAUAGUCUGCAUGCCGCCGGGCGCCAUGCCUGCAGGUCGACUCUAGAAAACAUG”, in the assay with PUM1 PUF domain R8-KRS, the binding signal was 3.28 log2 enrichment (interaction score).
